The target in assay [1] is N-terminal Xaa-Pro-Lys N-methyltransferase 1 (Homo sapiens) (UniProt Q9BV86). Put plainly: Confirmatory qHTS for Inhibitors of N-terminal methyltransferase 1 (NTMT1): MTaseGlo Assay (AID 1645874). Also: nearly all actives have a fitted effect of over 65% in size. Also: potency is read from the fitted curve at half-maximal effect.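 As to activity change, negative = inhibition: luminescence from SAH made as NTMT1 methylates SPKRIA peptide using SAM; 0% = DMSO control and -100% = no-enzyme control.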 A digest of the protocol: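 MTase-Glo luminescence measured SAH formed by 125 nM NTMT1 from 100 uM SAM and 1 uM SPKRIA peptide over 30 min at room temperature, following 15 min compound preincubation. Percent inhibition against no-enzyme and DMSO controls gave 4-parameter Hill fits.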
Chain of N-terminal Xaa-Pro-Lys N-methyltransferase 1 (Homo sapiens) (Q9BV86 whole entry, looked up): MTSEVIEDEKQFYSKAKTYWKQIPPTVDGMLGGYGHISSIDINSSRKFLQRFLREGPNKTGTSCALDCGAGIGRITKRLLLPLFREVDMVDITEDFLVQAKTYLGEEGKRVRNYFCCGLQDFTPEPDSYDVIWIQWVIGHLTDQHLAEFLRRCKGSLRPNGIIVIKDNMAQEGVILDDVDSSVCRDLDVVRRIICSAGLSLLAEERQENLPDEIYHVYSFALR
In general terms: In qHTS, concentration-response curves come from the screen itself.

Assay [2] in a line: qHTS for Inhibitors of Ubiquitin-specific Protease USP2a Using CHOP2 as the Reporter: K633 Counterscreen (AID 652168). Also: % of control where 0% means no effect. The essentials: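 Detection-system control: fluorescence of K48-linked DiUb-4IQF substrate (100 nM as added) tracked over time, Ex 525/Em 598, with pinned compounds and no enzyme, in pH 8 Tris buffer containing beta-mercaptoethanol and 0.05% Chaps.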
For assay [3], the target named is Ubiquitin carboxyl-terminal hydrolase 2 (Homo sapiens) (UniProt O75604). Put plainly: qHTS for Inhibitors of Ubiquitin-specific Protease USP2a Using CHOP2 as the Reporter: K484 Substrate (AID 652173).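 Also: cleavage of internally quenched K48 di-ubiquitin substrate measured as rising fluorescence over time; potency is read from the fitted curve at half-maximal effect; nearly all actives have a fitted effect of over 70% in size.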 To be noted: USP2 cleavage of DiUb K48 IQF substrate, fluorescence. A digest of the protocol:
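Kinetic fluorescence (Ex 525/Em 598) tracked cleavage of an internally quenched K48 di-ubiquitin substrate, added as a 100 nM solution. The enzyme was added as a 5 nM USP2 solution before compound pinning, with no-enzyme controls. Buffer: Tris pH 8, beta-mercaptoethanol, CHAPS.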

Assay [4] in a line: Primary qHTS for inhibitors of nuclear receptor binding SET domain protein 2 (NSD2) in an isogenic RCH-ACV NSD2 p.E1099K mutant (9B) (AID 1645876). Also: nearly all actives have a fitted effect of over 70% in size. Also: potency is read from the fitted curve at half-maximal effect.
Assay [5] is described as follows: Primary qHTS for inhibitors of nuclear receptor binding SET domain protein 2 (NSD2) in an RCH-ACV wild type WT cells (2C) (AID 1645877). Also: nearly all actives have a fitted effect of over 70% in size. Also: potency is read from the fitted curve at half-maximal effect.
In assay [6] the target is Glutathione peroxidase 1 (Homo sapiens) (UniProt P07203). Kind of assay: Primary qHTS Assay for Inhibitors of Recombinant Selenoprotein Glutathione Peroxidase 1 (GPX1) (AID 1845191). Also: nearly all actives have a fitted effect of over 65% in size. A digest of the protocol:
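NADPH consumption tracked by fluorescence at 340/450 nm between t=0 and t=15 min, room temperature. Final mix: 10 nM GPX1, 100 nM glutathione reductase, 1 mM GSH, 0.5 mM NADPH, 0.5 mM cumene hydroperoxide, 0.01% BSA; 30 min compound–enzyme preincubation.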

Assay [7] deals with Phospholipid hydroperoxide glutathione peroxidase GPX4 (Homo sapiens) (UniProt P36969). Kind of assay: Primary qHTS Assay for Inhibitors of Recombinant Selenoprotein Glutathione Peroxidase 4 (GPX4) (AID 1845192). Also: nearly all actives have a fitted effect of over 65% in size. Also: potency is read from the fitted curve at half-maximal effect. As to activity change, negative = inhibition: % is scaled to controls: 0 for no effect and ±100 for the full control effect. A digest of the protocol: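 NADPH consumption followed by fluorescence at 340/450 nm, t=0 and after 15 min at room temperature. Reaction started with cumene hydroperoxide (0.5 mM final) after 30 min compound–GPX4 preincubation; final 200 nM GPX4, 100 nM GR, 1 mM GSH, 0.5 mM NADPH.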
Chain of Phospholipid hydroperoxide glutathione peroxidase GPX4 (Homo sapiens) (P36969 whole entry, looked up): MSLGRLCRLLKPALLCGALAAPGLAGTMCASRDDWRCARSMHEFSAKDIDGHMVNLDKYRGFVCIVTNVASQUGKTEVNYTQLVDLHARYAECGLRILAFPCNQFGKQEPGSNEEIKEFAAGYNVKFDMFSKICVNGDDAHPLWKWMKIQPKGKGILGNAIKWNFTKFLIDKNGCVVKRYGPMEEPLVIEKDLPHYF

The nature of assay [8]: qHTS drug screen for cell cycle checkpoint inhibitors in PARPi-resistant BRCA-mutant ovarian cancer cell lines. (AID 1963452; calls by dose curve). To be noted: PEO1/OlaR viability, CellTiter-Glo luminescence, 96 h, stronger effect = lower value. The essentials:
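PEO1, PEO4 and PEO1/OlaR ovarian cancer cells, 600 per well, exposed 96 h at 37C to a dilution series. Viability read by CellTiter-Glo luminescence, normalized to DMSO and empty wells; activity summarized as Z-AUC.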

Assay [9] is described as follows: NCATS anti-infectives library activity on HEK293 viability as a counter-qHTS vs the C. elegans viability qHTS (AID 1745854). Also: % is scaled to controls: 0 for no effect and ±100 for the full control effect. A digest of the protocol:
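CellTiter-Glo luminescence, read on a CCD imager, scored viability of HEK293 cells after 24 hr compound exposure at 37C. Library tested in several concentrations, 1:5 steps, up to 41.7 uM; digitonin served as control.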

Assay [10] has as its target Catechol O-methyltransferase (Homo sapiens) (UniProt P21964). Kind of assay: Confirmatory Screen for Target Class Profiling of Small Molecule Inhibitors of Methyltransferases (AID 1745852; calls by dose curve; as to activity change, negative = inhibition: % is scaled to controls: 0 for no effect and ±100 for the full control effect). The settings on record: MTase-Glo luminescence, SAH detection, recombinant enzyme; measured here: COMT max response; stronger effect = lower value.
In assay [11] the target is Guanidinoacetate N-methyltransferase (Homo sapiens) (UniProt Q14353). The assay is described as above. The settings on record: MTase-Glo luminescence, SAH detection, recombinant enzyme; activity change, negative = inhibition: at 57.3 µM (top of the series) unless noted.
Assay [12] has as its target Nicotinamide N-methyltransferase (Homo sapiens) (UniProt P40261). The assay is described as above. To be noted: MTase-Glo luminescence, SAH detection, recombinant enzyme; measured here: NNMT max response; stronger effect = lower value.
Assay [13] addresses Phenylethanolamine N-methyltransferase (Homo sapiens) (UniProt P11086). The assay is described as above. The settings on record: MTase-Glo luminescence, SAH detection, recombinant enzyme; measured here: PNMT max response; stronger effect = lower value.
Setting [14] is: measured here: PEO1 parental Z-AUC.

From PubChem BioAssay (NCATS) come the findings set out here.

Inconclusive results are not listed. The source made the active and inactive calls. Unless noted, calls follow the shape of the dose curve; as a rule, active = well fitted curve in the direction sought with a large enough effect; inconclusive = small, poorly fitted or top-dose-only effect, or another doubt; inactive = no such curve, though single readings can be large; an effect the other way counts as inactive or inconclusive.

Chain of Glutathione peroxidase 1 (Homo sapiens) (P07203 whole entry, looked up): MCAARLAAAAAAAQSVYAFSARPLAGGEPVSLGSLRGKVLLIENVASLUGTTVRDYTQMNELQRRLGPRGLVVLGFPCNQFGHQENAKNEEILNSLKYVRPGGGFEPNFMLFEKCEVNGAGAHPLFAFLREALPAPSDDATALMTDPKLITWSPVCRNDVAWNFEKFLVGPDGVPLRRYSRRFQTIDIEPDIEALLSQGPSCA
Chain of Phenylethanolamine N-methyltransferase (Homo sapiens) (P11086 whole entry, looked up): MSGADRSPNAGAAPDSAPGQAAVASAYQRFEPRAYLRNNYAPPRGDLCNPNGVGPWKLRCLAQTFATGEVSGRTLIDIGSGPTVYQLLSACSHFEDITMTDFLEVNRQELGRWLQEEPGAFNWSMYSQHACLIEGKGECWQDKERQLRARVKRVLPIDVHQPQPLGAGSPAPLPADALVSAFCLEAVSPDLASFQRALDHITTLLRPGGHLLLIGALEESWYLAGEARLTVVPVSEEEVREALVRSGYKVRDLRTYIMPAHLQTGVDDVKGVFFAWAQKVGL
Chain of Catechol O-methyltransferase (Homo sapiens) (P21964 whole entry, looked up): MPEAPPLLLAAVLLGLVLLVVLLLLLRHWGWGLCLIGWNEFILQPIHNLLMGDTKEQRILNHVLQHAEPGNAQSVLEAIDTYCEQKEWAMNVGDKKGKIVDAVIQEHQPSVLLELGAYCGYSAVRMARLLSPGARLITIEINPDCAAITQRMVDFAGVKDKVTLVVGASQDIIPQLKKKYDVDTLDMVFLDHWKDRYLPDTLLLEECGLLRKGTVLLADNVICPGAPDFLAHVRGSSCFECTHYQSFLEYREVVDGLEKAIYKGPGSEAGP
Chain of Nicotinamide N-methyltransferase (Homo sapiens) (P40261 whole entry, looked up): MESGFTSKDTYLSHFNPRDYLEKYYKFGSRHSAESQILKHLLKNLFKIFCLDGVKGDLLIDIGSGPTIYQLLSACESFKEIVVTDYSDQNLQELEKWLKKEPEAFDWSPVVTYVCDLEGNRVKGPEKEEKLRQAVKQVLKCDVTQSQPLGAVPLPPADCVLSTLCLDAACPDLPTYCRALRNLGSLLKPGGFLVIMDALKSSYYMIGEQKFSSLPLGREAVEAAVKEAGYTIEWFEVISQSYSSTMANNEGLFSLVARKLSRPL
Chain of Ubiquitin carboxyl-terminal hydrolase 2 (Homo sapiens) (O75604 whole entry, looked up): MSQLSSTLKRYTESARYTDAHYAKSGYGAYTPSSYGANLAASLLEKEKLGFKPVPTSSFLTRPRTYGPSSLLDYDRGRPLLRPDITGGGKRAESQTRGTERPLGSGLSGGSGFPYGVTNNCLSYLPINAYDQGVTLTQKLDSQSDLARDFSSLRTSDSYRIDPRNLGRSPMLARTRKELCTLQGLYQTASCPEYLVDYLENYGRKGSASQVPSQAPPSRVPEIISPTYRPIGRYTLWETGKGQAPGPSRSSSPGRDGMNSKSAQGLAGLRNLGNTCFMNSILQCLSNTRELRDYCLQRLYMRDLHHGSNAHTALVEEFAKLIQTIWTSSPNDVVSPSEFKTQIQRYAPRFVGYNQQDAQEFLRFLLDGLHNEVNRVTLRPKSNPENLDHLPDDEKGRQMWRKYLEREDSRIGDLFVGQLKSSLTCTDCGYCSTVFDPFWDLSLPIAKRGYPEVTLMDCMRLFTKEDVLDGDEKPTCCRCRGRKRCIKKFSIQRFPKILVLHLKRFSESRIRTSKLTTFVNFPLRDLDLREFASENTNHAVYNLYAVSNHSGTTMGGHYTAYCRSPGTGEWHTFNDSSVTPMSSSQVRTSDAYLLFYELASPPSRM

In the case of `O=C(Nc1noc2ccccc12)c1ccc(F)cc1`, in assay [1], the Potency was 39.8 µM (active).

`O=C(Nc1noc2ccccc12)c1c(F)cccc1F`: the Potency entry in assay [1] is “inactive”.

With `COc1cccc(NC(=O)CN(CCc2ccccc2)S(=O)(=O)c2ccc(Cl)cc2)c1`, in assay [1], the Potency was 8.51 µM (active).

In the case of `COc1cc2nc(N3CCCC3)nc(NC3CC3)c2cc1OC`, the Potency in assay [1] is 38.8 µM (active).

Turning to `Cc1cc(F)ccc1S(=O)(=O)Nc1cnccc1C(=O)Nc1nc(-c2ccccc2)cs1`, in assay [2], the outcome is “inactive”. Besides, the results for the Potency in assay [3] and in assay [1] were 0.968 µM (active) and 21.8 µM (active), respectively.

On to `Cc1cccc2nc(-c3ccc(Cl)s3)c(Nc3ccc4c(c3)OCCO4)n12`, for which the Potency in assay [1] is 3.25 µM (active).

Consider `Cc1cccc(-n2cnc3cc(C(=O)NC4CCCC4)ccc32)c1`, for which the Potency in [1] was 39.8 µM (active).

Consider `COc1cccc(-c2n[nH]c3c2C(c2cccc(O)c2)N(C)C3=O)c1` (centres undefined), for which the Potency in assay [1] was 44.7 µM (active).

Take `Cc1ccc(S(=O)(=O)Nc2cnccc2C(=O)Nc2nc(-c3cccc(C)c3)cs2)cc1`: the outcome in assay [2] is “inactive”. Moreover, the Potency is 1.37 µM (active) in assay [3] and 17.3 µM (active) in assay [1].

Turning to `COc1cc2c(NC3CCN(C(C)C)CC3)nc(N3CCCN(CC4CCCCC4)CC3)nc2cc1OCCCN1CCCCC1`, the Potency in [1] was 43.5 µM (active).

As to `Cc1c(Cl)ccc2sc(N3CCN(C(=O)C4CC4)CC3)nc12`, the Potency entry in assay [1] was “inactive”.

Turning to `Clc1ccc(-c2noc3ncnc(NC4CCCCC4)c23)cc1`, the Potency in [1] was 15.8 µM (active).

`CC[C@]12C=CCN3CC[C@@]4(c5cc([C@@]6(C(=O)OC)CC7C[C@@H](C(C)(F)F)CN(Cc8c6[nH]c6ccccc86)C7)c(OC)cc5N(C)[C@H]4[C@@](O)(C(=O)OC)[C@@H]1OC(C)=O)[C@@H]32` (some centres undefined): the results for the Potency in assay [4] and in assay [5] were 0.263 µM (active) and 0.186 µM (active), respectively.

Regarding `O=Nc1c(-c2c(O)[nH]c3ccc(F)cc23)[nH]c2ccccc12`, the Potency was 1.84 µM (active) in assay [4] and 2.06 µM (active) in assay [5]. In addition, the Potency entry in [6] was “inactive”.

For the compound `C[C@H](NC(=O)c1c(N)nn2cccnc12)c1cc2cccc(C#Cc3cnn(C)c3)c2c(=O)n1-c1ccccc1`, the figures for the Potency in [4] and in assay [5] were 1.62 µM (active) and 3.62 µM (active), respectively. The Potency entry in assay [6] and in assay [7] was “inactive” throughout. Moreover, the Z-AUC in assay [8] is -0.378 (inactive); in [8] (setting [14]), 0.564; in assay [8] (measured here: PEO4 Z-AUC), 0.799.

On to `CC[C@H](NC(=O)[C@H](C)NC)C(=O)N1C[C@@H](O)C[C@H]1Cc1c(-c2[nH]c3cc(F)ccc3c2C[C@@H]2C[C@H](O)CN2C(=O)[C@H](CC)NC(=O)[C@H](C)NC)[nH]c2cc(F)ccc12`, for which the Potency in assay [4] was 5.25 µM (active); in [5] it was 18.6 µM (active). For the same compound, the outcome in assay [9] was “inactive”.

For `Cc1c(O)cccc1C(=O)NC(CSc1ccccc1)C(O)CN1CC2CCCCC2CC1C(=O)NC(C)(C)C` (centres undefined), the Potency in [4] was 23.5 µM (active); in assay [5] it was 20.9 µM (active).

As for `CCOC(=O)CCNc1cc(N2CCc3ccccc3CC2)nc(-c2ccccn2)n1`, the Potency in assay [4] is 2.35 µM (active); in assay [5], 2.63 µM (active). In addition, the Potency result in assay [6] and in [7] was “inactive” each time.

Take `O=C1NC(=O)/C(=C/c2ccc(-c3ccc(F)cc3)o2)S1`: in assay [4], the Potency result is “inactive”.

For `O=C1N=C(O)S/C1=C\c1ccc2nccnc2c1`, the Potency was 18.4 µM (active) in [4] and 20.6 µM (active) in assay [5].

Consider `CC(=O)NCCNc1cc(Cl)nn2c(-c3cccc(S(=O)(=O)N(C)C)c3)c(C)nc12`, for which the results for the Potency in assay [4] and in assay [5] were 7.31 µM (active) and 4.61 µM (active), respectively. The Potency result in assay [6] was “inactive”.

Consider `CCN1CCN(c2ccc(Nc3ccc(-c4ccc(C(N)=O)cc4)n4ncnc34)cc2)CC1`, for which the results for the Potency in assay [4] and in [5] were 9.2 µM (active) and 7.31 µM (active), respectively. Further, the activity is -0.444% in [10], -65.3% in assay [12] and -8.41% in assay [13]. In [11], the activity change, negative = inhibition was determined as 0%. Moreover, in assay [6], the Potency entry was “inactive”.

As for `COc1cc2c(NC3CCN(C)CC3)nc(N3CCCN(C)CC3)nc2cc1OCCCN(C)C`, the Potency entry in assay [4], in assay [5] and in assay [6] was “inactive” each time. For the same compound, the results for the activity in assay [10], in assay [12] and in assay [13] were 3.04%, -9.37% and -4.66%, respectively. In addition, in [11], the activity change, negative = inhibition stood at 3.96%. In [7], the Potency was 18 µM (active). Moreover, the Z-AUC in assay [8] was -0.893 (inactive); in assay [8] (setting [14]), -0.915; in assay [8] (measured here: PEO4 Z-AUC) it was -1.6.

Turning to `Nc1nc2cc(-c3ccc4ncc(C(=O)N5CCOCC5)n4c3)ccc2o1`, the values for the Potency in assay [4] and in [5] were 8.33 µM (active) and 9.34 µM (active), respectively. Further, the Potency result in [6] and in assay [7] was “inactive” in each case. Also, the Z-AUC in assay [8] is 1.25 (inactive); in [8] (setting [14]), 0.336; in [8] (measured here: PEO4 Z-AUC) it was 0.353.

As for `COc1ccc(S(=O)(=O)N(C(C)=O)c2ccccc2/C=C/c2cc[n+]([O-])cc2)cc1`, the Potency in [4] and in assay [5] was 1.05 µM (active) each time. Moreover, in assay [6], the Potency result was “inactive”.

In the case of `O=C1Nc2ccccc2/C1=C/c1cc(O)ccc1O`, the Potency in [4] was 16.4 µM (active); in assay [5], 18.4 µM (active). Also, the activity in [10] was -4.65%; in [12], -18.3%; in [13], -2.66%. Further, in assay [11], the activity change, negative = inhibition was -0.984%. The Potency entry in assay [6] was “inactive”.

For the compound `CCCCOc1ccc(CC/C=C2\SC(=O)N(CCN)C2=O)cc1`, the Potency in assay [4] is 9.2 µM (active); in [5], 8.2 µM (active).

Consider `Oc1cccc(Nc2ncnc3sc4c(c23)CCCC4)c1`, for which the Potency in assay [4] is 9.2 µM (active); in assay [5], 8.2 µM (active). For the same compound, the Potency result in assay [6] was “inactive”.

For the compound `CCN1/C(=C/C(C)=O)Sc2ccc(OC(C)=O)cc21`, the Potency was 16.4 µM (active) in assay [4] and 20.6 µM (active) in assay [5]. Moreover, the Potency result in assay [6] was “inactive”.

In the case of `C=CC(C)(/C=C/c1ccc(O)cc1)CCC=C(C)C` (centres undefined), the Potency is 20.6 µM (active) in [4] and 18.4 µM (active) in [5]. Moreover, in assay [6], the Potency result is “inactive”.
